Experimental data taken from PubChem BioAssay (NCATS).
Values joined by “and” are separate entries in the source; they are usually repeats but may differ in a detail not shown here. Equal entries are not always repeated. Inconclusive results are not listed. Entries that show only a call come without a potency. Active and inactive are the calls of the source. Unless noted, calls come from the whole dose curve; as a rule, active = well fitted curve in the direction sought with a large enough effect; inconclusive = small, poorly fitted or top-dose-only effect, or another doubt; inactive = no such curve, though single readings can be large; an effect the other way counts as inactive or inconclusive.

Tests used:
[1] = Cell Viability - H-4-II-E (AID 543);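 note: cells exposed to compound for 40 hours; nearly all actives have a fitted effect of over 35% in size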
Procedure, shortened: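 Cells seeded at 1500 per well and rested 5 hr; compounds added; 40 hr incubation at 37 °C; CellTiter-Glo added, 20 min at room temperature; luminescence read. Hill-equation fits gave AC50.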

[2] = Cell Viability - SH-SY5Y (AID 544); conditions: SH-SY5Y neuroblastoma cell viability; viability change, negative = cytotoxic: at 92.2 µM (top of the series);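 note: cells exposed to compound for 40 hours; nearly all actives have a fitted effect of over 55% in size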; note: potency is the fitted concentration of half-maximal effect
Procedure, shortened: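 Cells were plated at 1500 per well and allowed 5 hr at 37 °C. Compounds were added across a concentration range and incubated 40 hr at 37 °C. CellTiter-Glo was added for 20 min at room temperature before luminescence reading.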

[3] = Cellular Toxicity (caspase-3) SHSY5Y (AID 657)
Procedure, shortened: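 Luminescent Caspase-Glo 3/7 read-out, 1 hr room temperature, follows 16 hours of compound treatment of SH-SY5Y cells at 37 °C. Normalization: DMSO basal, 10 uM staurosporine as 100%; AC50 values from Hill-equation concentration-response fits.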

[4] = Cell Viability - LYMP2-001 (AID 921); note: nearly all actives have a fitted effect of over 70% in size
Procedure, shortened: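 Cellular ATP loss read by luciferase luminescence after 24 h compound exposure at 37 C in complete medium. LYMP2-001 lymphoblastoid cells, 2500/well; qHTS concentration-response data fitted with Hill equation for AC50.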

[5] = MultiTox-Fluor Cytotoxicity Assay - LYMP1-003 - Live Cells (AID 962);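 note: cytotoxic hits lower the live-cell protease signal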
Procedure, shortened: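 Acute cytotoxicity is scored as a drop in live-cell protease activity in human lymphoblastoid LYMP1-003 cells after 16 hr compound exposure at 37 C. AC50 values come from Hill-equation modelling of concentration-response data.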

[6] = Cell Viability - LYMP2-004 (AID 966); note: nearly all actives have a fitted effect of over 65% in size
Procedure, shortened: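 qHTS cytotoxicity: human lymphoblastoid line, 24 hr compound treatment, 37 C, complete medium. Viability read as cellular ATP via luciferase luminescence; tetraoctylammonium bromide served as positive control.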

[7] = Cell Viability - LYMP2-013 (AID 970); note: nearly all actives have a fitted effect of over 55% in size; note: potency is the fitted concentration of half-maximal effect
Procedure, shortened: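 Cytotoxicity is scored as a concentration-dependent drop in intracellular ATP in human lymphoblastoid cells after 24 hr compound exposure at 37 C. ATP is quantified by luciferase luminescence, and AC50 values come from Hill-equation modeling.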

[8] = Cell Viability - LYMP2-025 (AID 976)
Procedure, shortened: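 Acute cytotoxicity is scored as a concentration-dependent fall in intracellular ATP, measured by luciferase luminescence, in human lymphoblastoid LYMP2-025 cells exposed to compound for 24 hours at 37 C. AC50 values come from standard Hill fits.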

[9] = Cell Viability - LYMP2-007 (AID 979);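 note: cells exposed to compound for 24 h before reading; nearly all actives have a fitted effect of over 60% in size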
Procedure, shortened: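 Cells are seeded at 2500 per well and rested 5 hr. Compounds are then added over a concentration series for 24 hr at 37 C. CellTiter-Glo is added for 30 min at room temperature before luminescence reading.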

[10] = Cell Viability - LYMP2-012 (AID 982);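 note: cellular ATP by luciferase luminescence where a drop means cytotoxicity; cells exposed to compound for one day before reading; nearly all actives have a fitted effect of over 55% in size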
[11] = Cell Viability - LYMP2-018 (AID 985); note: nearly all actives have a fitted effect of over 50% in size
Procedure, shortened: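 Seed 2500 lymphoblastoid cells per well, incubate 5 hr at 37 C, add compound and incubate 24 hr at 37 C, add CellTiter-Glo, wait 30 min at room temperature, then read luminescence.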

[12] = Cell Viability - LYMP2-026 (AID 989); note: nearly all actives have a fitted effect of over 50% in size
Procedure, shortened: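 Cells are seeded at 2500 per well and held 5 hr at 37 C. Compounds are added in concentration series for 24 hr, then CellTiter-Glo reagent is applied and luminescence read.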

[13] = Cell Viability - LYMP1-002 - Assay at 40 hr (AID 994); note: nearly all actives have a fitted effect of over 60% in size
Procedure, shortened: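 Cells are plated at 2500 per well and rested 5 hr at 37 C. Compounds are added and incubated 40 hr at 37 C. CellTiter-Glo reagent is added for 30 min at room temperature before luminescence is read.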

[14] = qHTS assay for small molecule agonists of retinoid X receptor alpha signaling (AID 588544; calls by dose curve); conditions: HEK293T RXRa-UAS-bla, beta-lactamase reporter, 18 h; 530 nm emission
[15] = biological target: Retinoic acid receptor RXR-alpha (Homo sapiens) (UniProt P19793); assay: as above
Sequence of Retinoic acid receptor RXR-alpha (Homo sapiens) (P19793 whole entry, looked up): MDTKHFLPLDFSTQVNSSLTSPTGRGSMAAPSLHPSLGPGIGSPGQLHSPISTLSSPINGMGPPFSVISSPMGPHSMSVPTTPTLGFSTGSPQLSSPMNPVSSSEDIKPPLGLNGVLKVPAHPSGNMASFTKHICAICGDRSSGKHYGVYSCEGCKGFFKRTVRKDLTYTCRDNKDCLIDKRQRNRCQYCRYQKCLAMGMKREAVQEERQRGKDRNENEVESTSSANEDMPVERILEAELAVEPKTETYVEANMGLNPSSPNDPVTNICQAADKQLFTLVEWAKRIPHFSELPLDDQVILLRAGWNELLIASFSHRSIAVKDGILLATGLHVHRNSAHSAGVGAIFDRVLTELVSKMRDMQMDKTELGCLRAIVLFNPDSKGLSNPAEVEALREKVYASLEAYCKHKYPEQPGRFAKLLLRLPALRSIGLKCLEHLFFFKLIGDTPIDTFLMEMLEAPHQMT

[16] = qHTS assay for small molecule antagonists of retinoid X receptor alpha signaling (AID 588546; active = well fitted inhibition curve with a large enough effect in the signal ratio, with a control signal flat, not every such curve was filed as active; the % refers to the signal ratio;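 note: cells stimulated with 9-cis-retinoic acid as agonist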); conditions: HEK293T RXRa-UAS-bla, beta-lactamase ratio, antagonist mode; measured here: W530 green channel, cytotoxicity proxy
Procedure, shortened: (§1)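 Beta-lactamase reporter inhibition, read as CCF4 fluorescence ratio (ex 405, em 460/530 nm) after 2 h at RT. HEK293T UAS-bla cells, 2500/well, were stimulated with 9-cis-RA at 500 or 100 nM final alongside test compound for 18 h at 37 C.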

[17] = biological target: Retinoic acid receptor RXR-alpha (Homo sapiens) (UniProt P19793); assay: as above; conditions: HEK293T RXRa-UAS-bla, beta-lactamase ratio, antagonist mode
Procedure, shortened: as §1

[18] = qHTS assay for small molecule agonists of the antioxidant response element (ARE) signaling pathway measured by Nrf2-dependant transcriptional activity (AID 720636; active = well fitted curve in the direction sought with a large enough effect in the repeat runs; an effect the other way counts as inactive or inconclusive)
Procedure, shortened: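 Nrf2-dependent transcription read as ONE-Glo luciferase signal from ARE-luc HepG2 reporter cells after 16 hr compound treatment at 37 C, 5% CO2, in assay medium with 1% dialyzed FBS.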

[19] = qHTS assay for small molecule antagonists of the retinoid-related orphan receptor gamma (ROR-gamma) signaling pathway - cell viability counter screen (AID 720652; active = well fitted curve in the direction sought with a large enough effect in the repeat runs; an effect the other way counts as inactive or inconclusive;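 note: CHO reporter cells with doxycycline-induced ROR-gamma expression; compound exposure lasted 16 hr before ATP read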)
Procedure, shortened: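 Steps: seed CHO cells bearing TET-inducible ROR and ROR response element-luciferase; rest 5 hr at 37 C; add compound, then doxycycline; incubate 16 hr; add CellTiter-Glo and read luminescence as ATP-based viability.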

[20] = Cell Viability - LYMP2-005 (AID 967)
Procedure, shortened: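 LYMP2-005 human lymphoblastoid cells (2500/well) were treated with compounds for 24 h at 37 C. Intracellular ATP was then measured by CellTiter-Glo luminescence after 30 min at room temperature. AC50 values came from Hill-equation fits of qHTS concentration-response data.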

| Compound | Potency [1] | Potency [2] | outcome [3] | Potency [4] | outcome [5] | Potency [6] | Potency [7] | Potency [8] | Potency [9] | Potency [10] | Potency [11] | Potency [12] | Potency [13] | max response [14] | outcome [15] | max response [16] | max response [17] | Potency [18] | Potency [19] | Potency [20] |
| --- | --- | --- | --- | --- | --- | --- | --- | --- | --- | --- | --- | --- | --- | --- | --- | --- | --- | --- | --- | --- |
| CN=C=O | inactive | inactive | inactive | inactive | inactive | inactive | inactive | inactive | inactive | inactive | inactive | inactive | inactive | -13% | inactive | -1.71% | 0.777% (inactive) | inactive | inactive | – |
| O=Cc1ccc2c(c1)OCO2 | inactive | inactive | inactive | inactive | inactive | inactive | inactive | inactive | inactive | inactive | inactive | inactive | inactive | 19.3% | inactive | -8.14% | -12.4% (inactive) | inactive | inactive | inactive |
| C=CC(=O)OCC(CC)CCCC (stereo not drawn) | inactive | inactive | inactive | inactive | inactive | inactive | inactive | inactive | inactive | inactive | inactive | inactive | inactive | -3.1% and -13.3% | inactive | -0.0756% and 2.94% | 4.48% (inactive) and -16.9% (inactive) | inactive | inactive | inactive |
| Nc1cc(Cl)ccc1Cl | inactive | inactive | inactive | inactive | inactive | inactive | inactive | inactive | inactive | inactive | inactive | inactive | inactive | -19.1% | inactive | 1.78% | 3.06% (inactive) | inactive | inactive | inactive |
| CC(Cl)CCl (stereo not drawn) | inactive | inactive | inactive | inactive | inactive | inactive | inactive | inactive | inactive | inactive | inactive | inactive | inactive | -14.1% | inactive | -10% | -6.12% (inactive) | inactive | inactive | inactive |
| Cc1ccc(N)c(N)c1 | inactive | 12.6 µM (active) | inactive | – | – | – | 39.8 µM (active) | inactive | – | – | – | inactive | – | -6.94% | inactive | 1.53% | -10.9% (inactive) | – | – | – |
| CCOP(=S)(OCC)SCCSCC | inactive | inactive | inactive | inactive | inactive | inactive | inactive | inactive | inactive | inactive | inactive | inactive | inactive | -7.08% and 7.34% | inactive | 7.97% and -18.3% | -3% (inactive) and -2.15% (inactive) | inactive | inactive | inactive |
| O=[N+]([O-])c1ccc(Cl)cc1 | inactive | inactive | inactive | inactive | inactive | inactive | inactive | inactive | inactive | inactive | inactive | inactive | inactive | -17.3% and -9.79% | inactive | -1.92% and -4.79% | 5.21% (inactive) and -2.59% (inactive) | inactive | inactive | inactive |
| CCOS(C)(=O)=O | inactive | inactive | inactive | inactive | inactive | inactive | inactive | – | inactive | inactive | inactive | inactive | inactive | -9.22% | inactive | -8.7% | -0.383% (inactive) | inactive | inactive | inactive |
| Cl/C=C\Cl | inactive | inactive | inactive | inactive | inactive | inactive | inactive | inactive | inactive | inactive | inactive | inactive | inactive | -20.4% | inactive | -4.97% | -5.23% (inactive) | inactive | inactive | inactive |
| CC(Cl)(Cl)Cl | inactive | inactive | inactive | inactive | inactive | inactive | inactive | inactive | inactive | inactive | inactive | inactive | inactive | -3.95% and -14.6% | inactive | 0.916% and -3.55% | 5.12% (inactive) and 15.9% (inactive) | inactive | inactive | inactive |
| O=C(Cl)OCc1ccccc1 | inactive | inactive | inactive | inactive | inactive | inactive | inactive | inactive | inactive | inactive | inactive | inactive | inactive | -1.31% | inactive | -3.27% | -3.17% (inactive) | inactive | inactive | inactive |
| CCCCCCCCCCCOC(=O)c1ccccc1C(=O)OCCCCCCCCCCC | inactive | inactive | inactive | inactive | inactive | inactive | inactive | inactive | inactive | inactive | inactive | inactive | inactive | -1.51% | inactive | 5.25% | -3.34% (inactive) | inactive | inactive | inactive |
| Cc1ccccc1[N+](=O)[O-] | inactive | inactive | inactive | inactive | inactive | inactive | inactive | inactive | inactive | inactive | inactive | inactive | inactive | -2.95% | inactive | -5.55% | 10.9% (inactive) | inactive | inactive | inactive |
| N#CCCCCC#N | inactive | inactive | inactive | inactive | inactive | inactive | inactive | inactive | inactive | inactive | inactive | inactive | inactive | 10.4% | inactive | -2.9% | 12.5% (inactive) | inactive | inactive | inactive |
